Compound activity as filed in PubChem BioAssay.
Compounds with a hit are over-represented: about 5.1% of the library has one in this group of screens.
ANO1 block: mouse TMEM16A channel inhibition, primary screen; 1.2% of 310,000 active; HEK293 TMEM16A/YFP iodide influx fluorescence, ionomycin; normalized B-score (activity score, 25-100; higher = stronger inhibition) at 10 µM;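 active means ratio plate-corrected score three or more library SD toward inhibition, starting fluorescence score within five deviations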;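 further: score derived from kinetic fluorescence span divided by baseline fluorescence per well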
Target sequence (Q8BHY3 whole entry, looked up): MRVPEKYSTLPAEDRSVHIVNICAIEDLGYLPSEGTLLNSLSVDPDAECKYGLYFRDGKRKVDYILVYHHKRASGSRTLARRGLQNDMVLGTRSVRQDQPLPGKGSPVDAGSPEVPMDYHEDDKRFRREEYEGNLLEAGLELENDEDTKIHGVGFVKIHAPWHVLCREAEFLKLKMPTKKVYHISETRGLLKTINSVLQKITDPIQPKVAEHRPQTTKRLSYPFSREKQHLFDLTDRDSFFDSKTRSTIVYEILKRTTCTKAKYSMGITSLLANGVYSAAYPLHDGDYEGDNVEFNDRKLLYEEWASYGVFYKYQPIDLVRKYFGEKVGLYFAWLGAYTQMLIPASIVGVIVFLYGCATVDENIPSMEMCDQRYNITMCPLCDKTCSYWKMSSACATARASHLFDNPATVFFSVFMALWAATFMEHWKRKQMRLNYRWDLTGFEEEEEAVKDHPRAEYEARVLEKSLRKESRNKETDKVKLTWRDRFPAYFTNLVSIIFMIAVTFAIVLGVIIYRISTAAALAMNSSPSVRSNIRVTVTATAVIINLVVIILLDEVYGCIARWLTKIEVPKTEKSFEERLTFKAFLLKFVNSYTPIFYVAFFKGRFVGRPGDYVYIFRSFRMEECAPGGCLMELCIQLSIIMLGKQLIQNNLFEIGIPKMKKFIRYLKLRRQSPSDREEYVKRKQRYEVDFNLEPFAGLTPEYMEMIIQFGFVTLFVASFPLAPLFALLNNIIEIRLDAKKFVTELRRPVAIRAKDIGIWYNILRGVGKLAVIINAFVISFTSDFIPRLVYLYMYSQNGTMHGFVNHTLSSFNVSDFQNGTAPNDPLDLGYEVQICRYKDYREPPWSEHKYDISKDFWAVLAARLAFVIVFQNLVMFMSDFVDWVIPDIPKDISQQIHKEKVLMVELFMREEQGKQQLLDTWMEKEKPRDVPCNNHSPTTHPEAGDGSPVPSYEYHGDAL
ANO1 activ: activators or potentiators of mouse TMEM16A chloride channel; Q8BHY3; HEK293 TMEM16A/YFP-H148Q/I152L, iodide quench fluorescence; hits give low values; B-score at 10 µM; 0.3% of 340,000 active; AID 623877;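 active means fluorescence-ratio B-score plate-corrected deviation score at least 3 library SD below zero, with starting fluorescence score within 5 deviations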;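 further: channel opened by trigger with iodide after compound preincubation; score built on the fluorescence ratio of max minus min over baseline; more negative score means more quench and so TMEM16A activation or potentiation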
CRFBP-R2 agonist: agonists of human CRF-binding protein/CRF-R2 receptor complex; activation, % at 13.2 µM; 0.46% of 350,000 active; HEK293 CRF-R2/CRF-BP, calcium dye fluorescence (FLIPR); percent of saturating CRF peptide response;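 active means activation of at least 50%, plus an integration ratio under a set limit after plate pattern correction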
MPTP inh: blocks calcium-induced mitochondrial swelling | isolated mouse mitochondria, Ca2+ swelling absorbance, 30 min | inhibition, % at 10 µM | 1.4% of 360,000 active | AID 602449;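 active means inhibition of 50% or more, scaled per plate between neutral and stimulator controls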
CRFBP-R2 block: blocks CRF-induced signaling of the CRF-BP/CRF-R2 complex; HEK293 CRF-R2/CRF-BP, CRF-induced calcium fluorescence; inhibition, % at 11.8 µM; 0.59% of 350,000 active; AID 588475;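 active means inhibition of the ligand-induced calcium signal above about 50% at the single tested concentration, limit read from the data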
NR3A LBD binder: modulates the human NR3A ligand-binding domain; 2.5% of 340,000 active; Tm shift relative to glycine control, % at 25 µM; NR3A LBD differential scanning fluorimetry, Tm shift; 0% = protein alone, 100% = glycine-bound protein;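 active means melting temperature shift of at least 10% of the positive control shift, at one fixed dose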
Numbers stand for hits; i = inactive; nt = not tested or not shown.

SMILES	ANO1 block	ANO1 activ	CRFBP-R2 agonist	MPTP inh	CRFBP-R2 block	NR3A LBD binder
N#C/C(=C/c1ccc(N2CCOCC2)o1)c1ccc(Br)cc1	i	i	i	i	i	i
O=c1cc(O)nc(-c2ccccc2)s1	i	i	i	i	i	i
Cc1nn(Cc2ccccc2Cl)c(C)c1NC(=O)c1nc2ncccn2n1	i	i	i	i	57.9	i
Cc1cc(C)cc(C(=O)NCC(=O)OCC(=O)Nc2ccc(C)cc2Br)c1	i	-4.64	i	i	i	i
COc1ccccc1C1=NOC(C(=O)N2CCN(C(=O)c3ccco3)CC2)C1 (stereo unspecified)	i	i	i	i	i	i
CC(NC(=O)C1CCCN1S(=O)(=O)c1cccc2nsnc12)c1ccccc1 (stereo unspecified)	i	i	i	i	76	i
Cc1ccc2c(c1)C(=O)CC(c1ccccc1)S2 (stereo unspecified)	nt	i	i	i	i	12.6
COc1ccc(C(c2nnnn2Cc2ccccc2)N2CCN(c3ccccc3)CC2)cc1 (stereo unspecified)	i	i	i	i	57	i
CC(=O)Nc1ccc(NC(=O)C(C)OC(=O)c2ccc(S(=O)(=O)N3CCCCC3)cc2)cc1 (stereo unspecified)	nt	i	i	i	i	i
Cc1ccc(-c2ccnc(=S)[nH]2)cc1	i	i	i	i	i	10.1
O=C(CC(=O)Nc1cccc(Cl)c1)N/N=C\c1ccccc1	i	i	i	i	i	i
COc1ccccc1NS(=O)(=O)c1cccs1	i	i	i	i	i	i
C=CCC(CC(O)COCCC)C(=O)NNC(=S)Nc1ccccc1 (stereo unspecified)	i	i	i	i	i	10.3
CC1=C(C(=O)Nc2ccccc2C(=O)NC2CCCCC2)SCCO1	i	i	i	i	i	i
C/C(=N/NS(=O)(=O)c1ccc(C)c(C)c1)c1c[nH]c2ccccc12	i	i	i	i	i	38
O=C(C[C@H]1C[C@H](C(=O)N2CCCCC2)[C@@]2(CCc3ccccc3)c3[nH]c4cc(-c5ccco5)ccc4c3CCN2C1=O)NCc1cccc(C(F)(F)F)c1	nt	nt	i	i	i	i
CN1CCc2c(sc3c2C(=O)NC(c2cccs2)N3)C1 (stereo unspecified)	i	i	58	i	i	i
CC(=O)Nc1ccc(-c2sc(Nc3cccc4ccccc34)n[n+]2-c2ccccc2)cc1	i	-12	i	i	i	i
CCc1c(C)nc(SCC(=O)N2CCN(c3ccccc3OC)CC2)[nH]c1=O	i	i	i	i	57.6	i
Cc1ccc(C)c(C(O)c2ncc(-c3ccc4ccccc4c3)[nH]2)c1 (stereo unspecified)	nt	nt	nt	i	nt	nt
CSc1nnc(N2C(=O)C(O)=C(C(=O)c3ccco3)C2c2ccccc2F)s1 (stereo unspecified)	i	-4.76	i	i	i	i
COc1cc(C(=S)N2CCCC2)ccc1OS(=O)(=O)c1ccc(NC(C)=O)cc1	i	i	i	i	i	20.2
COc1cccc(NC(=O)CN2C(=O)C3(OCCCO3)c3ccccc32)c1	i	i	i	i	i	11
CCCCN1C(=O)/C(=C2/Sc3ccc(OC)cc3N2CC)SC1=S	i	i	i	i	i	i
Cc1nn(-c2ccccc2)c2c1C(c1ccc(O)c(O)c1)N1C(=N2)C(Nc2ccccc2)=Nc2ccccc21 (stereo unspecified)	i	i	i	i	i	i
SMILES	ANO1 block	ANO1 activ	CRFBP-R2 agonist	MPTP inh	CRFBP-R2 block	NR3A LBD binder
CCc1ccc(S(=O)(=O)ON2C(=O)c3ccccc3C2=O)cc1	nt	i	i	i	i	16
CCOC(Cn1c(SCc2cc(C(C)=O)ccc2OC)nc2ccccc2c1=O)OCC	i	i	i	i	i	13
COCCn1cnnc1SCC(=O)Nc1ccc(N2CCCCC2)cc1	nt	i	i	i	i	i
N#Cc1c(N)n(-c2ccccc2N)c2nc3ccccc3nc12	i	i	i	i	i	i
CCOC(=O)C(=O)/C(=C\N(C)C)c1onc(-c2c(Cl)cccc2Cl)c1C(=O)OC	i	i	i	i	i	10.8
COC(=O)C(Nc1ccccc1Cl)(c1cc(C)c(O)c(C)c1)C(F)(F)F (stereo unspecified)	100	i	i	i	i	i
CCc1ccccc1NC(=O)Cn1nnc(C(=O)NCc2cccc(OC)c2)c1N	i	i	i	i	i	i
C=CCN(Cc1nc(-c2ccccc2)no1)C(=O)c1ccoc1C	i	i	i	i	i	14.1
Cc1ccc(-c2ccc(/C=N/NC(=O)c3ccccc3O)o2)cc1	i	nt	nt	nt	nt	nt
O=C(NN1C(=O)/C(=C/c2cc([N+](=O)[O-])ccc2O)SC1=S)c1ccccc1O	i	nt	nt	nt	nt	nt
